From PubChem BioAssay (NCATS)
Inconclusive results are not listed. Entries that show only a call come without a potency. Activity calls are given as the source filed them. Unless noted, calls come from the whole dose curve; as a rule, active = well fitted curve in the direction sought with a large enough effect; inconclusive = small, poorly fitted or top-dose-only effect, or another doubt; inactive = no such curve, though single readings can be large; an effect the other way counts as inactive or inconclusive.

Experiments:
[1] = qHTS Assay for Identification of Small Molecule Agonists for Thrombopoietin (TPO) Signaling Pathway (AID 917)
Outline: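 Murine Ba/F3 cells stably expressing human TPO receptor and a Glycoprotein IIb promoter–luciferase reporter were IL-3-starved overnight, then treated with compounds plus TPO (26 pM final, its EC50) for 24 hrs at 37 C; luminescence was read.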

[2] = biological target: Muscarinic acetylcholine receptor M1 (Rattus norvegicus) (UniProt P08482); assay: qHTS Assay for Antagonists of Acetylcholine Muscarinic M1 Receptor: Measurement of IP-One Response (AID 944); note: nearly all actives have a fitted effect of over 75% in size
Muscarinic acetylcholine receptor M1 (Rattus norvegicus), sequence (P08482 whole entry, looked up): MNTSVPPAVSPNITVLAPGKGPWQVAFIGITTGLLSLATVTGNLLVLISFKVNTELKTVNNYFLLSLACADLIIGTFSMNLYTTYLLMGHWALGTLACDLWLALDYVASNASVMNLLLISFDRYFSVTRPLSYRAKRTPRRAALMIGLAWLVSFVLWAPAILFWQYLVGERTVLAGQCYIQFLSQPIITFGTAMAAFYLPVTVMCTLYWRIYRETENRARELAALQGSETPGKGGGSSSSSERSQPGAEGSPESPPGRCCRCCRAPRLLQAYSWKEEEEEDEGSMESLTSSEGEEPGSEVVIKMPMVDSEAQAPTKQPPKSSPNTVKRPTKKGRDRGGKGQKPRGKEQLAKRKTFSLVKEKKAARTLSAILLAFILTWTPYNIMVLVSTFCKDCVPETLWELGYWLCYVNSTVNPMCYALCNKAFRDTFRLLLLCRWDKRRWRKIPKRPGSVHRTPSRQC
Outline: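 CHO cells stably expressing rat M1, pretreated 10 min with compound, then stimulated 30 min with carbachol at EC80 (200 nM) in LiCl-containing buffer pH 7.4; IP1 accumulation read by HTRF competition (665/620 nm).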

[3] = biological target: Pyruvate kinase (Leishmania mexicana) (UniProt Q27686); assay: qHTS Validation Assay for Inhibitors of Leishmania Mexicana Pyruvate Kinase (AID 945)
Pyruvate kinase (Leishmania mexicana), sequence (Q27686 2-499 E452W): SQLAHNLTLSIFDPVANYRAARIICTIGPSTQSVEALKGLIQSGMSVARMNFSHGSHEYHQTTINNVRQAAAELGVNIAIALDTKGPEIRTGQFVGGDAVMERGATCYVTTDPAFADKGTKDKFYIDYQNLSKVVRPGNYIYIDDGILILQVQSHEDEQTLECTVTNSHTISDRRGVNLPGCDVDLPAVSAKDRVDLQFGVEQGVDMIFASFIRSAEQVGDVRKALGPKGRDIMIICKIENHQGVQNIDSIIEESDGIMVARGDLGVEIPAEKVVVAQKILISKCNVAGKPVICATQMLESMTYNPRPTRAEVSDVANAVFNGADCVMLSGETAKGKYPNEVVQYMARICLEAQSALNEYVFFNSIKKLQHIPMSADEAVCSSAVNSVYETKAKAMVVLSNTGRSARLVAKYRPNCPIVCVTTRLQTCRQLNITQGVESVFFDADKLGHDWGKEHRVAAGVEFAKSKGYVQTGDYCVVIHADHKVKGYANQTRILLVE
Outline: (§1)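 Eight-point qHTS titrations; enzyme 0.2 nM LmPYK (E451W mutant); substrates 0.5 mM PEP, 0.1 mM ADP; 7 mM MgCl2; 1 h room temperature; PKLight luminescence normalized to neutral control.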

[4] = biological target: Pyruvate kinase PKM (Homo sapiens) (UniProt P14618); assay: qHTS Assay for Activators of Human Muscle Pyruvate Kinase (AID 954; active = well fitted curve in the direction sought with a large enough effect, not every such curve was filed as active)
Pyruvate kinase PKM (Homo sapiens), sequence (P14618 whole entry, looked up): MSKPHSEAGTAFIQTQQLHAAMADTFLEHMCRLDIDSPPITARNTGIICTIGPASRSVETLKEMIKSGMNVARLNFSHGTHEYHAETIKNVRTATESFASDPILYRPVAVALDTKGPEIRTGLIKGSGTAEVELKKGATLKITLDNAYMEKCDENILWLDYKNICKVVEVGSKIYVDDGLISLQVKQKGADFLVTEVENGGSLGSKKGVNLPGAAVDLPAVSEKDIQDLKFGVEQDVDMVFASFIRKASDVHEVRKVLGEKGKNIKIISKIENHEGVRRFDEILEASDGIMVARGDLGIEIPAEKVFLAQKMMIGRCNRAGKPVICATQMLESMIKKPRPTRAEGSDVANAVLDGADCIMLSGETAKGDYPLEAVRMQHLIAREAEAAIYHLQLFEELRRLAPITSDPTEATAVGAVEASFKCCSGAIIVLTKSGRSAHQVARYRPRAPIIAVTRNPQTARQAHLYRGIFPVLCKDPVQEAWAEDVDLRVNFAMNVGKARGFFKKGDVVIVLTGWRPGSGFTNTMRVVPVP
Outline: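 Purified human PKM2 (0.1 nM) with 0.5 mM PEP (Km) and 0.1 mM ADP in 50 mM imidazole pH 7.2, KCl, MgCl2, 1 h at room temperature; ATP formed read by coupled luciferase luminescence. Normalized to no-enzyme/110 uM thiadiazolimine inhibition; 0.3 nM enzyme column for activation.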

[5] = qHTS Assay for Identification of Small Molecule Antagonists for Thrombopoietin (TPO) Signaling Pathway (AID 918); details: TPO-dependent cell signaling reporter, antagonist mode; note: potency is the fitted concentration of half-maximal effect; nearly all actives have a fitted effect of over 60% in size
Outline: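 Murine Ba/F3 cells expressing human TPO receptor and a Glycoprotein IIb promoter-luciferase reporter, IL-3-starved overnight, treated with compound plus TPO at EC50 (26 pM final). After 24 h at 37 C, luminescence read to detect inhibitors.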

[6] = biological target: Muscarinic acetylcholine receptor M1 (Rattus norvegicus) (UniProt P08482); assay: qHTS Assay for Antagonists of Acetylcholine Muscarinic M1 Receptor: Kinetic Measurement of Intracellular Calcium Response (AID 943); note: nearly all actives have a fitted effect of over 75% in size; note: potency is the fitted concentration of half-maximal effect
Outline: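 CHO cells expressing rat M1 receptor, Fluo-4 loaded, preincubated 10 min with compound, then stimulated with EC80 carbachol (100 nM final). Kinetic calcium fluorescence over 4 min; response taken as peak over basal signal.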

[7] = biological target: Pyruvate kinase (Leishmania mexicana) (UniProt Q27686); assay: qHTS Validation Assay for Activators of Leishmania Mexicana Pyruvate Kinase (AID 959)
Outline: as §1

| Compound | Potency [1] | Potency [2] | Potency [3] | outcome [4] | Potency [5] | Potency [6] | Potency [7] |
| --- | --- | --- | --- | --- | --- | --- | --- |
| Cn1c(=O)c2[nH]c(-c3ccc(S(=O)(=O)O)cc3)nc2n(C)c1=O | inactive | inactive | inactive | inactive | – | – | – |
| O=c1[nH]c2ccccc2c2ccccc12 | inactive | – | inactive | inactive | – | – | – |
| COC(=O)[C@H](NC(=O)c1cc(-c2ccccc2)nc2ccccc12)c1ccccc1 | inactive | inactive | inactive | inactive | – | – | – |
| Cc1ccc([N+](=O)[O-])cc1S(=O)(=O)N(C)C | inactive | inactive | inactive | inactive | – | – | – |
| O=c1[nH]c(=O)c2nc3ccccc3nc2[nH]1 | inactive | inactive | inactive | inactive | – | – | – |
| O=C(N[C@@H](Cc1ccccc1)C(=O)CCl)OCc1ccccc1 | – | inactive | inactive | inactive | 2.51 µM (active) | inactive | – |
| CCCOC(=O)c1c(-c2ccccc2)nc(CC)c(C(=O)SCC)c1CCC | inactive | inactive | inactive | inactive | – | – | – |
| c1ccc2c(c1)CC(N1CCN(c3cccc4c3OCCO4)CC1)C2 | inactive | – | inactive | inactive | – | – | – |
| O=c1onc2n1-c1cc(Br)ccc1OC2 | inactive | inactive | inactive | inactive | – | – | – |
| C[C@H](O)C(=O)C1=Nc2c(nc(N)[nH]c2=O)NC1 | inactive | inactive | inactive | inactive | – | – | – |
| CCCCCCCC/C=C\CCCCCCCC(=O)NCCc1ccc(O)c(O)c1 | – | inactive | inactive | inactive | – | inactive | – |
| N[C@@H](CS(=O)O)C(=O)O | inactive | inactive | inactive | inactive | – | – | – |
| O=C(O)c1ccccc1Nc1cccc(OCc2ccc3ccccc3n2)c1 | – | inactive | inactive | inactive | – | inactive | – |
| COc1ccc(NC(=O)c2ccc(-c3ccc(-c4noc(C)n4)cc3C)cc2)cc1N1CCN(C)CC1 | – | – | inactive | inactive | 10 µM (active) | – | – |
| Nc1ccc2c3c(cccc13)C(=O)NC2=O | inactive | – | inactive | inactive | – | – | – |
| N=C(N)SCCc1cnc[nH]1 | – | inactive | inactive | inactive | 0.794 µM (active) | – | – |
| NC(=O)CNCCC(c1ccccc1)c1ccccc1 | inactive | – | inactive | inactive | – | – | – |
| O=c1ccc2c(OCCCCc3ccccc3)c3ccoc3cc2o1 | inactive | – | inactive | inactive | – | – | – |
| c1ccc(CN2CCC3(CCCc4ccccc43)CC2)cc1 | inactive | – | inactive | inactive | – | – | – |
| COc1ccccc1N1CCN(CCCCN2C(=O)c3ccccc3C2=O)CC1 | inactive | – | inactive | inactive | – | – | – |
| CCn1c(=O)[nH]c2cc(Cl)c(Cl)cc21 | inactive | inactive | inactive | inactive | – | – | – |
| COCc1nc2c([nH]1)c(=O)n(C)c(=O)n2CC(C)C | inactive | inactive | inactive | inactive | – | – | – |
| Fc1ccc(CN(C2=NCCN2)c2c(Cl)cccc2Cl)cc1 | inactive | – | inactive | inactive | – | – | – |
| COc1ccccc1N1CCN(CCN(C(=O)c2ccc(F)cc2)c2ccccn2)CC1 | inactive | inactive | inactive | inactive | – | – | – |
| CCCCCCCCCCCCCCC[C@H](O)[C@H](N)CO | – | inactive | inactive | inactive | 12.6 µM (active) | 8.91 µM (active) | – |
| CCCn1c(=O)c2[nH]c(-c3ccc(S(=O)(=O)O)cc3)nc2n(CCC)c1=O | inactive | inactive | inactive | inactive | – | – | – |
| COc1cc(CC(=O)O)ccc1O | inactive | inactive | inactive | inactive | – | – | – |
| O=C1Cc2c([nH]c3ccc(Br)cc23)-c2ccccc2N1 | – | – | – | – | – | – | inactive |
| CNC(=O)c1cc2c(cn1)[nH]c1ccccc12 | – | – | – | – | – | – | inactive |
